Sampled rows, rich in hits. Any-hit rate of the full collection: about 10%.
CtBP-E1A blk: qHTS Assay for Inhibitors of the CtBP/E1A Interaction. CtBP / adenovirus E1A interaction (AlphaScreen). AlphaScreen GST-E1A/His-CtBP binding, 1536-well; active compounds read low. activity change, % (no concentration beside the values). 340,000 tested, 0.49% active. AID 651724, 2012; in the data active = activity change below about -65%; inconclusive = mostly about -30% to -63%; note: % is set by controls: 0 for no effect and ±100 for the full control effect
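Homogeneous bead-based format: GST-tagged E1A captured on glutathione donor beads, His-tagged CtBP on nickel acceptor beads; compounds precede bead addition by 2 h at 37 °C.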
Six1-Eya2 blk: qHTS Assay for Inhibitors of the Six1/Eya2 Interaction. Homeobox protein SIX1 (Homo sapiens) + Protein phosphatase EYA2 (Homo sapiens), …. AlphaScreen GST-Six1/His-Eya2 binding, biochemical; active compounds read low. activity change, % (no concentration beside the values). 360,000 tested, 0.56% active. AID 651725, 2012; in the data active = activity change below about -65%; inconclusive = mostly about -30% to -63%; note: % is set by controls: 0 for no effect and ±100 for the full control effect
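Compounds are tested against tagged Six1 and Eya2 proteins bridged by glutathione donor and nickel acceptor beads; after a one-hour incubation at 37 °C without light, AlphaScreen emission is recorded.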
HP1b chromo inh: HTS for Inhibitors of HP1-beta Chromodomain Interactions with Methylated Histone Tails; Chromobox protein homolog 1 (Homo sapiens), P83916; AlphaScreen HP1-beta / biotin-H3K9me3 peptide binding; Potency, µM (series often up to 114 µM), inactives show at the top dose activity change, negative = inhibition, usual class: inhibitors; 390,000 tested, 0.56% active; AID 540317, 2011; note: potency is the fitted concentration of half-maximal effect; nearly all actives have a fitted effect of over 70% in size
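AlphaScreen: HP1-beta (50 nM) preformed 30 min with biotin-H3(1-18)K9me3 peptide (50 nM) in PBS pH 7.4, 0.01% Tween-20. Compound added for 30 min at RT, then streptavidin donor/nickel chelate acceptor beads (10 ug/mL) for 30 min.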
BAZ2B inh: qHTS Assay for Inhibitors of BAZ2B | Bromodomain adjacent to zinc finger domain protein 2B (Homo sapiens), Q9UIF8 | AlphaScreen BAZ2B-H3K14Ac peptide displacement | Potency, µM (series often up to 114 µM), for the others: at the highest dose activity change, negative = inhibition, hits mostly inhibitors | 360,000 tested, 4.4% active; note: potency is the fitted concentration of half-maximal effect; % is set by controls: 0 for no effect and ±100 for the full control effect; nearly all actives have a fitted effect of over 60% in size
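Complex of BAZ2B and biotin-H3K14Ac (50 nM apiece) forms over 30 min at RT, then faces library compounds up to 110 uM for another 30 min; AlphaScreen beads added, 20 min dark incubation, luminescence read.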
G9a block: qHTS Assay for Inhibitors of Histone Lysine Methyltransferase G9a; Histone-lysine N-methyltransferase EHMT2 (Homo sapiens), Q96KQ7; G9a H3K9 monomethylation, AlphaScreen, 2 h; Potency, µM (top dose mostly 102 µM), for the others: top-dose activity, negative = inhibition, usual class: inhibitors; 350,000 tested, 8.8% active; AID 504332, 2011; note: potency is the fitted concentration of half-maximal effect; % is set by controls: 0 for no effect and ±100 for the full control effect; nearly all actives have a fitted effect of over 75% in size
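G9a (20 nM) was preincubated 15 min with compound, then reacted 2 h at room temperature with 500 nM biotin-H3K9 peptide and 20 µM SAM. Monomethyl-H3K9 detected by AlphaScreen using anti-H3K9me1 antibody.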
JMJD2A Tudor inh: qHTS Assay for Inhibitors of JMJD2A-Tudor Domain; Lysine-specific demethylase 4A (Homo sapiens), O75164; AlphaScreen JMJD2A-Tudor / H3K4me3 peptide binding; Potency, µM (doses to about 114 µM), without a hit: at the top dose activity change, negative = inhibition, most hits filed as inhibitors; 390,000 tested, 4.4% active; AID 504339, 2011; note: potency is the fitted concentration of half-maximal effect; % is set by controls: 0 for no effect and ±100 for the full control effect; nearly all actives have a fitted effect of over 50% in size
An asterisk follows results filed as active; u = inconclusive; x = no result shown; ! = not confirmed by another sample; [ ] = dose if it differs, or a comment. Unless noted, calls come from the whole dose curve; as a rule, active = well fitted inhibition curve with a large enough effect; inconclusive = small, poorly fitted or top-dose-only effect; inactive = no such curve, though single readings can be large or run the other way.

SMILES	CtBP-E1A blk	Six1-Eya2 blk	HP1b chromo inh	BAZ2B inh	G9a block	JMJD2A Tudor inh
Cc1cccc(N2CCN(C(=O)CS(=O)(=O)c3cccc4nsnc34)CC2C)c1 (configuration not stated)	x	x	5%[57 µM]	-17%	4%[59 µM]	-26%
CC(C)(C)c1ccc(-c2csc(NC(=O)CN3C(=O)NC4(CCCCC4)C3=O)n2)cc1	1	-1	22%	-5%	39%[12.7 µM]	-6%
Cc1ccc(Cl)cc1N1CCN(C(=O)c2cc3c(-c4ccccc4F)nn(C)c3s2)CC1	x	x	26%	x	-2%[59 µM]	-16%
COCCNC(=S)Nc1ccc(N2CCOCC2)c(S(=O)(=O)Nc2ccc(Cl)cc2)c1	-3	-3	x	x	x	x
C/C(=N\Nc1ccc2nncn2n1)c1ccccn1	-95*	-91*	27%	8.9µM*	4%	22µM*
Cc1ccccc1NC(=O)Cn1c(=O)n(Cc2ccc3c(c2)OCO3)c(=O)c2oc3ccccc3c21	x	x	18%	-4%	-3%[59 µM]	-11%
Nn1c(Cc2ccccc2F)n[nH]c1=S	x	0	24%	-22%	20µM*	3.2µM*
O=C(c1ccccc1)c1nn(-c2ccccc2)c2nnc(Cc3ccccc3)c(=O)n12	-22	-13	8%	-25%	10µM*	u
CCN1C(=O)c2ccccc2S(=O)c2ccc(C(=O)N3CCN(c4ccccc4OC)CC3)cc21 (configuration not stated)	x	x	11%	-21%	-4%[59 µM]	-26%
COC(=O)c1ccccc1NC(=O)c1cn2c3c(ccc(Cl)c3c1=O)OC(C)C2 (configuration not stated)	x	x	26%	4%	-1%[59 µM]	-2%
NC(=O)CSc1nnc2sc3ccccc3n12	-4	-8	44%	5%	u	-7%
NC1(C(=O)O)CCCCC1c1ccccc1 (configuration not stated)	-2	-4	-2%	x	x	1.4µM*
CC(=O)Nc1ccc(SCC(=O)c2ccc(Br)s2)cc1	-4	-2	u	50µM*	22µM*	u
N#Cc1ccc(C(=O)OCc2cccc(S(=O)(=O)N3CCOCC3)c2)cc1	4	6	28%	1%	14µM*	u
Cc1ccc(S(=O)(=O)Nc2nc3c(s2)C(=O)CC(C)(C)C3)cc1	-12	13	27%	-37%	50µM*	-7%
CCCCC1=CC2=C(c3ccco3)C(=O)C(C)(OC(=O)c3ccc(OC)cc3)C(=O)C2=CN1CCOC (configuration not stated)	-13	-17	-38%	40µM*	u	u
N[C@@H](Cc1c[nH]c2ccccc12)C(=O)O	x	x	x	50µM*	8.4µM*!	x
CCn1c(=O)cc(SCC(=O)NCc2ccc(Cl)cc2)c2ccccc21	x	x	28%	7%	-3%[59 µM]	-3%
CCOC(=O)CC1=C(C(=O)OCC)C(c2ccc(C)o2)C(C#N)=C(N)O1 (configuration not stated)	-1	-6	32%	-31%	25µM*	-32%[11.4 µM]
CC(C)c1ccc(NC(=O)[C@H](NC(=O)[C@@H]2Cc3ccccc3CN2)c2ccccc2)cc1	-2	-4	48%	-28%	45µM*	-18%
CCOC(=O)C(C)Sc1ccc2nnc(-c3ccc(OCC)cc3)n2n1 (configuration not stated)	x	x	17%[57 µM]	x	x	0%[57.1 µM]
Cc1ccccc1Nc1nnc(-c2ccc(C)c(S(=O)(=O)NCC3CCCO3)c2)c2ccccc12 (configuration not stated)	x	x	18%	-14%	u	-12%
Cc1nnc(N2CCN(c3cccc(Cl)c3)CC2)c2c1nnn2Cc1ccc(F)cc1	x	x	46%	-1%	0%[59 µM]	-19%
Cc1cccc(C(=O)NCC(c2ccc3c(c2)OCO3)N2CCN(c3ccccc3F)CC2)c1 (configuration not stated)	x	x	-7%[57 µM]	u	-37%[59 µM]	-26%
Cc1ccc2[nH]c3c(c2c1)CN(C(=O)CN1c2ccc(F)cc2CCC1C)CC3 (configuration not stated)	-17	-20	u	40µM*	32µM*	45µM*
SMILES	CtBP-E1A blk	Six1-Eya2 blk	HP1b chromo inh	BAZ2B inh	G9a block	JMJD2A Tudor inh
Cc1n[nH]c(=O)c2c(NC(=O)COC(=O)c3cccc(OC(F)F)c3)oc(C)c12	-17	10	44%	15%	10µM*	-10%
O=C(Nc1ccc(Cl)c(C(F)(F)F)c1)C(Cc1ccccc1)NS(=O)(=O)c1ccc(Br)s1 (configuration not stated)	x	x	22%	-2%	-25%[59 µM]	-9%
COc1ccc(C(=O)NC(=S)NC2CCSC2=O)cc1 (configuration not stated)	9	0	32%	-5%	10µM*	-12%
CN(C)c1ccc(C=Nc2ccc(N(C)C)cc2)cc1	u	u	50µM*	20µM*	u	56µM*
O=C(CSc1nc2c([nH]c3ccccc32)c(=O)n1-c1ccccc1F)Nc1cccc(C(F)(F)F)c1	x	x	21%[57 µM]	-9%	0%[59 µM]	-17%
CCCCN(CC)C(=S)Nc1ccc2nc(N3CCN(C)CC3)cc(C)c2c1	x	-8	-1%[57 µM]	u	40µM*	u
CCOc1ccccc1NC(=O)N1CCc2c(sc(C)c2CC)C1c1ccccc1 (configuration not stated)	x	x	30%	-11%	-1%[59 µM]	-22%
CCCC(=O)N1CCN(c2nc3ccc(F)cc3s2)CC1	x	x	17%	-1%	9%[59 µM]	3%
COc1ccc(CNc2ccccc2SC)cc1OC	-7	-10	16%	u	10µM*	79µM*
CC(=O)Nc1c(C)nn(-c2ccccc2)c1N1CCC(C(=O)NCc2ccc(F)cc2)CC1	x	x	28%[57 µM]	4%	4%[59 µM]	1%
O=C(CCc1nnc2n(Cc3ccccc3Cl)c(=O)c3ccccc3n12)Nc1ccc(F)cc1	x	x	22%	-1%	1%[59 µM]	-20%
O=C(/N=C1\NC(=O)C(F)(C(F)(F)F)S1)NC1CCCCC1 (configuration not stated)	-20	u	u	-28%	3.2µM*	50µM*
c1ccc(CNCc2nnc(-c3cc4ccccc4[nH]3)o2)cc1	x	x	x	x	x	-12%
COC(CNC(=O)c1ccc(N2CCc3ccccc32)c([N+](=O)[O-])c1)OC	3	u	u	40µM*	45µM*	u
O=C(N/N=C/c1ccccn1)c1ccc(Br)o1	-75*	-66*	32%	71µM*	19%	-28%
CCCCSc1nnc2c(n1)OC(c1ccc(Br)s1)N(C(C)=O)c1ccccc1-2 (configuration not stated)	x	x	16%	u	10µM*	u
CCn1c(-c2ccccc2)csc1=Nc1ccc(S(=O)(=O)O)cc1	-8	-13	-22%	-35%	18µM*	-32%
COc1ccccc1-n1c(SCC(=O)NCc2ccc3c(c2)OCO3)nc2cc([N+](=O)[O-])ccc21	3	-30	u	-37%	u	50µM*
Cc1cc2c(s1)c1cnn(Cc3ccccc3)c(=O)c1n2C	x	x	x	x	x	3%
